Here are results for 26 compounds from PubChem BioAssay (NCATS).

Records with an inconclusive call do not appear. A number with no mark means an inactive call. Calls of active or inactive are those of the source. Calls come from the whole dose curve; as a rule, active = well fitted cell-killing curve with a large enough effect; inconclusive = small, poorly fitted or top-dose-only effect; inactive = flat fitted curve, though single readings scatter.

The test can be described thus: Cellular viability qHTS for adrenocortical cancer (ACC) cell line NCI-H295R (AID 1963990).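 For activity change, negative = viability loss: 0% = DMSO only wells and -100% = full killing with cytotoxic reference compound.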 Note: nearly all actives have a fitted effect of over 60% in size. The settings on record: CellTiter-Glo ATP luminescence, 48 h; series mostly up to 46.1 µM; activity change, negative = viability loss: at the top concentration. The procedure, abridged: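 IC50 and maximal efficacy derive from four-parameter logistic modelling of titration curves, with reads scaled between DMSO-only wells (0%) and doxorubicin hydrochloride (100% inhibition). Compounds spanned up to 46 uM over 48 h.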
Regarding `COc1ccc2c(c1)C(=O)N(CCc1ccc(S(=O)(=O)NC(=O)NC3CCCCC3)cc1)C(=O)C2(C)C`, the “activity change, negative = viability loss” value was -19.5%.

As for `C[C@@H](c1ccc2nccn2c1)n1nnc2ncc(-c3cnn(C)c3)nc21`, the “activity change, negative = viability loss” value was -13.2%.

As to `CCC(=O)OCC(=O)C1(OC(=O)CC)C(C)CC2C3CCC4=CC(=O)C=CC4(C)C3(F)C(O)CC21C` (stereo unspecified), the Potency is 4.47 µM (active).

As to `CS[C@H]1SC[C@@H]2C(=O)N(C)[C@H](C(C)C)C(=O)OC[C@H](NC(=O)c3cnc4ccccc4n3)C(=O)N[C@H](C)C(=O)N(C)[C@H]1C(=O)N(C)[C@H](C(C)C)C(=O)OC[C@H](NC(=O)c1cnc3ccccc3n1)C(=O)N[C@H](C)C(=O)N2C`, the Potency was 0.1 µM (active).

Consider `Nc1ccc2c(c1)CN1C(=O)c3ccccc3C1=N2`, for which the “activity change, negative = viability loss” value is -21% [at 20 µM].

Regarding `COc1ccc(-n2c(SCCCN3C(=O)c4cccc5cccc(c45)C3=O)nnc2-c2ccncc2)cc1`, the “activity change, negative = viability loss” value is -16.5%.

Regarding `NC(=O)c1ccc2nc(-c3ccc(C4(N)CCC4)cc3)c(-c3ccccc3)n2n1`, the Potency is 6.31 µM (active).

As to `CCCCC(CC)CN1CN(CC(CC)CCCC)CC(C)(N)C1` (stereo unspecified), the “activity change, negative = viability loss” value was -7.33%.

As for `Cc1cnc(Nc2ccc(F)cc2Cl)nc1-c1c[nH]c(C(=O)NC(CO)c2cccc(Cl)c2)c1` (stereo unspecified), the Potency is 8.91 µM (active).

Take `CC/C(=C(/c1ccc(O)cc1)c1ccc(OCCNC)cc1)c1ccccc1`: the “activity change, negative = viability loss” value was 9.53%.

Consider `Cc1nc2n(c(=O)c1CCN1CCC(C(=O)c3ccc(F)cc3)CC1)CCS2`, for which the “activity change, negative = viability loss” value is -28.2%.

Take `CC1(COc2ccc(CC3SC(=O)NC3=O)cc2)CCCCC1` (stereo unspecified): the Potency was 16.4 µM (active).

Turning to `CN(C)CCOC(c1ccccc1)c1ccc(Br)cc1` (stereo unspecified), the Potency was 13 µM (active).

For the compound `CC(C)=CCC1C(=O)N(c2ccccc2)N(c2ccccc2)C1=O`, the Potency is 20.6 µM (active).

For the compound `CCN(CCCc1ccccc1)CCCc1ccccc1`, the “activity change, negative = viability loss” value was -26.8%.

As to `CN1CCN(C2=Nc3cc(F)ccc3Cc3ccccc32)CC1`, the “activity change, negative = viability loss” value is -9.15%.

Consider `CC#CC(=O)N1CCC[C@H]1c1nc(-c2ccc(C(=O)Nc3ccccn3)cc2)c2c(N)nccn12`, for which the “activity change, negative = viability loss” value is -28.9% [at 20 µM].

As for `Cn1cc(C(=O)[C@@H]2CCc3nc[nH]c3C2)c2ccccc21`, the “activity change, negative = viability loss” value is -12.9%.

As for `CC(C)=CCOc1ccc(/C=C/C(=O)c2ccc(OCC=C(C)C)cc2OCC(=O)O)cc1`, the Potency was 9.2 µM (active).

`Nc1nc2ccccc2n1Cc1ccc(F)cc1`: the “activity change, negative = viability loss” value was -23.8%.

For `CCn1c(=O)c2c(nc(/C=C/c3ccc(OC)c(OC)c3)n2C)n(CC)c1=O`, the “activity change, negative = viability loss” value was -8.7%.

On to `Nc1n[n+]([O-])c2ccccc2[n+]1[O-]`, for which the Potency was 17.8 µM (active).

For `CC(C)NC[C@@H](O)COc1cccc2ccccc12`, the “activity change, negative = viability loss” value was -7.01%.

Turning to `c1ccc(OCc2ccc(CCCN3CCOCC3)cc2)cc1`, the “activity change, negative = viability loss” value was -14.6%.

For `CC(=O)NCC(=O)N1[C@@H]2CC[C@H]1c1ccc(Nc3ncc(C(F)(F)F)c(NC4CCC4)n3)cc12`, the Potency is 4.47 µM (active).

For `NC1=NCC2c3ccccc3Cc3ccccc3N12` (stereo unspecified), the “activity change, negative = viability loss” value is -21.4%.
